The results in this text go back to PubChem BioAssay.

The source made the active and inactive calls.

Test [1] in a line: optical density shifts of acrAB sulA E. coli – strain DRC41, OD650, 48 h, E. coli filamentation inducer project, primary screen (AID 1152).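 Further: E. coli MC1000 strain DRC41 lacking acrAB efflux pump and sulA.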 Particulars: higher = more signal, called active from +8 up or from −8 down.
Test [2] is described as follows: probe aLefty1 binding on compound microarray – biochemical, small-molecule microarray, 635/667 nm fluorescence, primary screen (AID 1153).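 Further: score merges spot fluorescence with signal-to-noise ratio from the scanned slide images.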 Conditions: higher = more signal.
The nature of test [3]: plasmodial surface anion channel blockers, osmotic lysis – cell-based, P. falciparum Indochina, OD700, 1 h, primary screen (AID 1154). Particulars: P. falciparum Indochina infected RBC osmotic lysis, higher = more signal, called active from +8 up or from −8 down.
The nature of test [4]: plasmodial surface anion channel blockers, osmotic lysis – cell-based, P. falciparum Indochina, OD700, 2 h, primary screen (AID 1155).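 Further: lysis reports solute entry through the parasite surface anion channel PSAC.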 Particulars: P. falciparum Indochina infected erythrocytes, higher = more signal, called active from +8 up or from −8 down.
A short description of test [5]: changes in parasitized red cell lysis, either direction – P. falciparum Indochina, OD700, 3 h, PSAC antagonist project, primary screen (AID 1156). Conditions: P. falciparum-infected erythrocytes, osmotic lysis, higher = more signal, called active from +8 up or from −8 down.
A short description of test [6]: plasmodial surface anion channel blockers, osmotic lysis – cell-based, P. falciparum Indochina, OD700, 18 h, primary screen (AID 1157). Conditions: P. falciparum Indochina infected erythrocytes, osmotic lysis OD700, 18 h; higher = more signal, called active from +8 up or from −8 down.
The nature of test [7]: S6 kinase pathway phospho-S6 level changes – cell-based, A549, cytoblot, luminescence, serum-stimulated, primary screen (AID 1158).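 Further: serum-stimulated A549 lung adenocarcinoma cells; signal is phosphorylated S6 detected by cytoblot immunostaining with HRP secondary.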 Particulars: 5 h, higher = more signal.
The target of test [8] is NADPH oxidase 2 (Homo sapiens) (UniProt P04839). Description: compounds shifting NOX2 Amplex Red fluorescence – cell-based, HEK293-NOX2, PMA-stimulated, NOX inhibitor project, primary screen (AID 1159). Further: test concentration not given here. Particulars: 45 min, higher = more signal, called active from +8 up or from −8 down.
Test [9] deals with NADPH oxidase 4 (Homo sapiens) (UniProt Q9NPH5). Description: compounds shifting NOX4 Amplex Red fluorescence – cell-based, HEK293-NOX4, tetracycline-induced, NOX inhibitor project, primary screen (AID 1160). Conditions: HEK293-NOX4, Amplex Red H2O2 fluorescence, 45 min; higher = more signal, called active from +8 up or from −8 down.
The target in test [10] is NADPH oxidase 5 (Homo sapiens) (UniProt Q96PH1). Description: compounds shifting NOX5 Amplex Red fluorescence – cell-based, HEK293-NOX5, NOX inhibitor project, primary screen (AID 1161). Conditions: HEK293-NOX5, ionomycin, 45 min, higher = more signal.
Chain of NADPH oxidase 5 (Homo sapiens) (Q96PH1 whole entry, looked up): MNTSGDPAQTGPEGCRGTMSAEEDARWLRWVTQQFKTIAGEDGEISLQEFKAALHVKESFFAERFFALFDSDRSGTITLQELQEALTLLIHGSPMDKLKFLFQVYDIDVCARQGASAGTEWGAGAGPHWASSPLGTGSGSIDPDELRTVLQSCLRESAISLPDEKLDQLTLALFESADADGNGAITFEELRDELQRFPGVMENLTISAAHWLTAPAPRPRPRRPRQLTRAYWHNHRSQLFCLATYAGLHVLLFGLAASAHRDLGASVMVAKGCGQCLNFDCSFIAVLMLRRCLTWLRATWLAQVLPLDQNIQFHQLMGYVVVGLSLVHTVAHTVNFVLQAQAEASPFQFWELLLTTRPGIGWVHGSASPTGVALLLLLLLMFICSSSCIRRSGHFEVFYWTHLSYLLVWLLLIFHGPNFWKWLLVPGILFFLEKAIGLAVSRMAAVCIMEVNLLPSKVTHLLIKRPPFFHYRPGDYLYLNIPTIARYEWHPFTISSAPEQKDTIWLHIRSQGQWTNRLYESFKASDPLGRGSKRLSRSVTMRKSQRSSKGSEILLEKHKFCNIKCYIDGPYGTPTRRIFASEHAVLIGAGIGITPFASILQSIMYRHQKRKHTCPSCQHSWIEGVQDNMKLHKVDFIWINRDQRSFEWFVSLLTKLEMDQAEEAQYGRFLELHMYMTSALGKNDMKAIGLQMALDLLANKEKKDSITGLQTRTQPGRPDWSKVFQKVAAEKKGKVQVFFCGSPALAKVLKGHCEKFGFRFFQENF

Chain of NADPH oxidase 4 (Homo sapiens) (Q9NPH5 whole entry, looked up): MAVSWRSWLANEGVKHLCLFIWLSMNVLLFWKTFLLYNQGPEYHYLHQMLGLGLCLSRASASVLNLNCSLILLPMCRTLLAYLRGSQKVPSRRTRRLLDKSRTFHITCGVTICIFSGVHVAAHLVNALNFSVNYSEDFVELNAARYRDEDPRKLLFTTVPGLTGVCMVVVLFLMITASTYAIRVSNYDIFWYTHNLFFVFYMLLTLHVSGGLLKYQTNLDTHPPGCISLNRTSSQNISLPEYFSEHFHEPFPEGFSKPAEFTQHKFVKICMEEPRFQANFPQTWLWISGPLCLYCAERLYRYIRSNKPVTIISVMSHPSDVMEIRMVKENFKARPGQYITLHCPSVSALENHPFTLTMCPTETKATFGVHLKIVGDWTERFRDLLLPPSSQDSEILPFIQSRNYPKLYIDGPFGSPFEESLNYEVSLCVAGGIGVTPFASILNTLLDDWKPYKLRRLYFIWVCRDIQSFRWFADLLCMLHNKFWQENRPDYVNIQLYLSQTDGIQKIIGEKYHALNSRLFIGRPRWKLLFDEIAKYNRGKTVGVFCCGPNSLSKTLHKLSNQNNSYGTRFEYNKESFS
Chain of NADPH oxidase 2 (Homo sapiens) (P04839 whole entry, looked up): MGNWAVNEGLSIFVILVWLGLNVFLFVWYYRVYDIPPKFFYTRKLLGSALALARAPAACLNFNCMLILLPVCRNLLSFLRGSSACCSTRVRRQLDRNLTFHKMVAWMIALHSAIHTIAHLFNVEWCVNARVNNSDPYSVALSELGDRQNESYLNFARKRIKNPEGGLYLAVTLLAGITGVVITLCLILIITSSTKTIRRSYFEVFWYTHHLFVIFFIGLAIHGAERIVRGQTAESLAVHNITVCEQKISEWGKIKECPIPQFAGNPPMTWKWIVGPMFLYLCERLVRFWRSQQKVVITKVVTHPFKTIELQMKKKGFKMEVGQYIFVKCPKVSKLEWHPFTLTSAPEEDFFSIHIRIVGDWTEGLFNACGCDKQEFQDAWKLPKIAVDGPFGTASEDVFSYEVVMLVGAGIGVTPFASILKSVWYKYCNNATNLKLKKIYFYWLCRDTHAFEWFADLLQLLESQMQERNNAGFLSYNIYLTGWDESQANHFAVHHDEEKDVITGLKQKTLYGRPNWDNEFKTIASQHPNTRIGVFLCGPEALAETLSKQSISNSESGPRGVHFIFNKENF

`CCOC(=O)C[C@H]1[C@H](OC(=O)Cc2ccc3c(c2)OCO3)[C@@H](NC(=O)C2CCCCC2)c2cc(OCCCO)ccc2N1C(=O)Cc1ccc(OC)cc1`: the z-score is 2.31 (inactive) in [1]; 5.77 (inactive) in test [3]; -0.54 (inactive) in test [4]; -1.21 (inactive) in [5]; -0.911 (inactive) in [6]; 1.97 in test [7]. Moreover, the z-score in [8] was -0.00495 (inactive); in test [9], 1.07 (inactive); in test [10] it was 0.297. This compound displayed a composite z-score in [2] of 0.405.

In the case of `CC1CC/C=C\[C@H]2OC34C=CCN(Cc5ccccc5)C(=O)[C@H]3N(CCCCCO)C(=O)[C@@H]4C2C(=O)O1` (stereo not given in full), the z-score in [1] is -0.94 (inactive); in test [3] it was -0.365 (inactive); in test [4], -0.0369 (inactive); in test [5], -0.692 (inactive); in [6], -0.0374 (inactive); in test [7], -0.689. Moreover, the z-score in test [8] is 0.852 (inactive); in [9], -0.14 (inactive); in test [10], 1.34. Besides, the composite z-score in test [2] was -0.326.

With `COCCOC(=O)N1C(=O)[C@@]2(c3cc(C#CCNC(N)=O)ccc31)[C@H](c1ccccc1OCCO)N1[C@H](c3ccccc3)[C@H](c3ccccc3)OC(=O)[C@H]1[C@@H]2C(N)=O`, the z-score is -0.816 (inactive) in test [1]; 4.2 (inactive) in [3]; 0.655 (inactive) in test [4]; 0.4 (inactive) in test [5]; 0.344 (inactive) in test [6]; -0.463 in test [7]. In addition, the z-score in [8] is 2.29 (inactive); in test [9], -0.672 (inactive); in [10], -0.584. In test [2], the composite z-score is -0.111.

Turning to `CN1C(=O)C2C(C1=O)C1C=C(CCCO)C2C(c2cccs2)N1C` (stereo not given), the z-score in test [1] is 0.325 (inactive); in [3] it was 1.52 (inactive); in test [4] it was 0.326 (inactive); in test [5], 1.31 (inactive); in test [6], 0.181 (inactive); in [7], -0.519. In addition, the z-score in test [8] is 0.108 (inactive); in [9], 0.378 (inactive); in test [10] it was 1.22. Besides, in test [2], the composite z-score was -0.274.

As to `C#CCN(C(/C=C/c1ccccc1)CO)C(C(=O)O)c1ccccc1` (stereo not given), the z-score in [1] was 1.86 (inactive); in [3], 0.175 (inactive); in test [4], -1.57 (inactive); in test [5], -0.168 (inactive); in test [6], -2.09 (inactive); in test [7], 1.81. Besides, the results for the z-score in [8], in test [9] and in test [10] were -0.269 (inactive), -0.46 (inactive) and -0.191, respectively. Also, the composite z-score in [2] is -0.319.

For `COC(=O)C1=CC(CCCO)=CC(C2CC2)N(Cc2sc3ccccc3c2Cl)C=C1C(=O)OC` (stereo not given), the z-score in test [1] was -0.899 (inactive); in test [3], 10.6 (active); in [4] it was 2.09 (inactive); in test [5], 0.901 (inactive); in [6] it was 1.23 (inactive); in [7] it was -0.18. Also, the z-score in test [8] is -0.986 (inactive); in test [9], -1.76 (inactive); in test [10], 0.19. Further, the composite z-score in test [2] was determined as 0.335.

Turning to `C=C(COC)/C(=C/C[C@H](OC(=O)c1ccncc1)c1cccc(OCCO)c1)c1cc(C(=O)OC)ccc1OC`, the z-score in test [1] is 0.395 (inactive); in test [3], 13.5 (active); in [4], 2.26 (inactive); in test [5], 2.48 (inactive); in test [6], 0.773 (inactive); in [7] it was -0.625. The z-score in [8] was 0.32 (inactive); in test [9], 0.00792 (inactive); in test [10], -1.51. Further, the composite z-score in [2] stood at 0.132.

Consider `COC(=O)C(CC#Cc1ccc2c(c1)[C@]1(C(=O)N2)[C@H](C(=O)NC[C@H](O)c2ccccc2)[C@H]2C(=O)O[C@H](c3ccccc3)[C@H](c3ccccc3)N2[C@@H]1c1ccc(OCCO)cc1)C(=O)OC`, for which the z-score is -0.658 (inactive) in test [1]; 5.95 (inactive) in test [3]; 2.11 (inactive) in test [4]; 0.0313 (inactive) in test [5]; 1.1 (inactive) in [6]; 0.161 in [7]. The z-score in test [8] was 1.39 (inactive); in [9] it was 0.865 (inactive); in test [10], 1.41. Moreover, the composite z-score in test [2] was found to be 1.78.

For `CCCCCCc1nc(CCCc2cc3c(c(CCCCCC)n2)[Si](C(C)C)(C(C)C)OC3)cc2c1[Si](C(C)C)(C(C)C)OC2`, the z-score in test [1] was -0.613 (inactive); in test [3] it was 0.611 (inactive); in [4], -1.07 (inactive); in test [5], 0.695 (inactive); in [6] it was -1.72 (inactive); in [7], 0.62. For the same compound, the z-score was -3.69 (inactive) in test [8], -1.13 (inactive) in [9] and -3.41 in test [10]. The composite z-score in test [2] amounted to 0.13.

For `CC(=CC1CCCCC1)[C@@H](NC(=O)c1ccc(C(F)(F)F)cc1)c1ccc(-c2ccccc2)cc1`, the z-score in test [1] was -2.14 (inactive); in test [3], 3.47 (inactive); in test [4], 1.03 (inactive); in test [5], 0.482 (inactive); in test [6] it was 0.813 (inactive); in test [7], 0.299. Further, the z-score was -0.709 (inactive) in [8], -0.683 (inactive) in test [9] and 0.0858 in [10]. The same compound had a composite z-score in test [2] of 0.117.

Take `O=C1OCCC=C[C@H]2OC34C=CCN(c5ccc6ccccc6c5)C(=O)[C@H]3N(CCCCCO)C(=O)[C@@H]4C12` (stereo not given in full): the z-score in test [1] is 1.3 (inactive); in [3], 3.56 (inactive); in test [4], 0.526 (inactive); in test [5], 2 (inactive); in test [6], 0.599 (inactive); in test [7], -0.37. Also, the figures for the z-score in test [8], in test [9] and in [10] were 1.95 (inactive), 0.913 (inactive) and 2.57, respectively. The compound also returned a composite z-score in test [2] of 0.831.

Turning to `C=CCC(OC(C)=O)[C@@H]1[C@@H](N(Cc2cccc3ccccc23)C(=O)c2ccc(C)cc2)c2cc(OCCCO)ccc2N1C(=O)Cc1ccc(OC)cc1` (stereo not given in full), the z-score in [1] is 2.7 (inactive); in test [3] it was 0.786 (inactive); in test [4] it was -0.438 (inactive); in test [5], -0.632 (inactive); in test [6], -0.669 (inactive); in test [7], 1.95. In addition, the values for the z-score in test [8], in test [9] and in test [10] were -0.993 (inactive), 0.727 (inactive) and 0.687, respectively. Moreover, the composite z-score in [2] was -0.0482.
